VP16 counter – counter-screen for ROR gamma inhibitors: Gal4-VP16 reporter; Drosophila S2 Gal4-VP16 UAS-luciferase, luminescence, 20 h; 310,000 compounds, 3.5% hits; Potency, µM (series often up to 53.6 µM), for the others: at the highest dose activity, negative = inhibition, most hits filed as inhibitors; AID 2546;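 note: Gal4-VP16 expression switched on by copper sulfate through the metallothionein promoter; potency is the fitted concentration of half-maximal effect; nearly all actives have a fitted effect of over 50% in size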
RORg inh – blocks mouse ROR gamma transcriptional activity | P51450 | Drosophila S2 Gal4-RORgamma UAS-luciferase reporter, 20 h | Potency, µM (highest dose often 53.6 µM), for inactives: at the highest dose activity change, negative = inhibition, usual class: inhibitors | 310,000 compounds, 5.4% hits; note: potency is the fitted concentration of half-maximal effect; nearly all actives have a fitted effect of over 60% in size
Target sequence (P51450 whole entry, looked up, the tested form may be a part): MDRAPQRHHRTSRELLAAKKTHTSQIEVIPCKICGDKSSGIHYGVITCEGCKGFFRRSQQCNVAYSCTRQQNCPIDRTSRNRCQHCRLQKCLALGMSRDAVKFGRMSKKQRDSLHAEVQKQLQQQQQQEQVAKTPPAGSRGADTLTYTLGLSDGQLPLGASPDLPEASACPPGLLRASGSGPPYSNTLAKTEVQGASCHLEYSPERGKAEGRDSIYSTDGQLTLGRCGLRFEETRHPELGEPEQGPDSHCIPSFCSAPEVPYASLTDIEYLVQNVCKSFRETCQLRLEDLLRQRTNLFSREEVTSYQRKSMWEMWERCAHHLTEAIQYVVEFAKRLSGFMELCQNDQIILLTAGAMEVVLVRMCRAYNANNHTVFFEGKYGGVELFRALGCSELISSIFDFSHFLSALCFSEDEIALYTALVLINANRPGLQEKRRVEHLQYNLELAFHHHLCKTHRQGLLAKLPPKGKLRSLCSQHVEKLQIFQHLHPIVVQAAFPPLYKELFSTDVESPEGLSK
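Luminescence from a UAS-regulated Photinus luciferase reporter in stably transfected Drosophila Schneider cells is measured; decreased signal marks ROR gamma inhibition. Fusion expression is induced by 700 uM copper sulfate for 20 hr.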
DT40 TDP1 CPT – growth inhibition of DT40 Tdp1-/-;hTDP1 cells with camptothecin (screen for TDP1 inhibitors). 420,000 compounds, 12% hits. chicken DT40 Tdp1-/-;hTDP1 cells + 20 nM CPT, ATP luminescence, 48 h. AID 686979. Potency, µM (series often up to 46.2 µM), without a hit: top-dose activity change, negative = growth inhibition, usual class: inhibitors; note: potency is the fitted concentration of half-maximal effect; nearly all actives have a fitted effect of over 55% in size
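Cell growth measured by CellTiter-Glo luminescence after a minimum 48 h, 37 C compound exposure with 20 nM CPT in Tdp1-knockout DT40 cells stably expressing hTDP1, seeded 400/well; qHTS titration format.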
ELG1 repair inh – blocks ELG1-dependent DNA repair in HEK293T cells; 330,000 compounds, 2.3% hits; HEK293T ELG1-luciferase reporter, luminescence, 16 h; DNA damage induced by 5-fluorouridine; AID 504467; Potency, µM (highest dose often 46.1 µM), for inactives: at the top dose activity change, negative = inhibition, hits mostly inhibitors; note: potency is the fitted concentration of half-maximal effect; nearly all actives have a fitted effect of over 55% in size
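5-Fluorouridine DNA damage + compound/DMSO, 2,000 cells/well, 16 h, 37 °C/5% CO2. ONE-Glo, 30 min RT, luminescence. Readout = decrease in reporter signal.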
IL-1B inflam inh – inhibitors of inflammasome signaling (IL-1 beta secretion); THP-1 LPS/ATP IL-1B secretion, AlphaLISA, 16 h; active compounds read low; activity change, % at 57.5 µM; 360,000 compounds, 4.7% hits; in the data active = activity change below about -50%; inconclusive = mostly about -30% to -49%
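THP-1 cells pretreated 1 hr with compounds (up to 57.5 uM final), then stimulated with LPS (250 ng/mL final) plus ATP (1.25 mM final); secreted IL-1B measured by AlphaLISA after 16 hr, decreased signal indicating inhibition.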
TDP1 cell noCPT – qHTS for Inhibitors of human tyrosyl-DNA phosphodiesterase 1 (TDP1): qHTS in cells in absence of CPT; DT40 Tdp1-/- hTDP1 cells, no CPT, ATP luminescence, 48 h; Potency, µM (top dose mostly 46.2 µM), for the others: top-dose activity change, negative = growth inhibition, most hits filed as inhibitors; AID 686978, 2013; 420,000 compounds, 15% hits; note: potency is the fitted concentration of half-maximal effect; nearly all actives have a fitted effect of over 55% in size
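Growth of hTDP1-complemented DT40 Tdp1-knockout cells is measured by ATP luminescence after at least 48 hr compound exposure at 37 °C, with DMSO substituting for the 20 nM CPT used in the parallel screen.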
* marks the source's active call; other numbers are inactive results; ? = inconclusive; / = no result shown; [ ] = remark or other dose. The list is not random: actives were taken first. Their share in the collection is about 21%. Unless noted, calls come from the whole dose curve; as a rule, active = well fitted curve in the direction sought with a large enough effect; inconclusive = small, poorly fitted or top-dose-only effect, or another doubt; inactive = no such curve, though single readings can be large; an effect the other way counts as inactive or inconclusive. % is set by controls: 0 for no effect and ±100 for the full control effect.

SMILES	VP16 counter	RORg inh	DT40 TDP1 CPT	ELG1 repair inh	IL-1B inflam inh	TDP1 cell noCPT
COc1ccc(CCN(C)C(=O)Cc2ccc(-c3ccccc3)cc2)cc1OC	?	1%	18µM*	?	-55*	16µM*
COC(=O)c1cccc(Nc2cc(C)nc(-c3ccccc3O)n2)c1	-3%[0.365 µM]	76%	?	?	-3	16µM*
COc1ccccc1CN1CC[C@@]2(CCCN(C(=O)c3cccc(F)c3)C2)C1	-7%	-34%	7%	/	/	-23%
O=C(c1ccco1)N1CCN(C(c2ccccc2)c2nnnn2Cc2cccs2)CC1 (stereo unspecified)	-5%	?	-4%	15%	-17	?
COc1cccc(CN2CCNC(=O)C2CC(=O)NCCN2CCCCC2=O)c1 (stereo unspecified)	-4%	-23%	-2%	0%	5	24%
Cc1ccc(OCCCn2c(-c3ccc(Cl)cc3)nc3ccccc3c2=O)cc1C	/	/	-5%	/	/	-12%
COc1cc(CNc2ncnc3c2ncn3[C@H]2CN(Cc3ccccc3)C[C@@H](COC(C)=O)O2)cc(OC)c1OC	/	/	?	/	28	16µM*
CCN(C[C@H]1N[C@@](Cc2ccccc2)(C(=O)OC)[C@H]2C(=O)N(Cc3ccccc3)C(=O)[C@@H]12)S(=O)(=O)c1ccc(C(C)(C)C)cc1	/	/	?	11%	0	16µM*
CC1=C(C(=O)N(C)C)CC(CC(=O)NCCCCc2ccccc2)C(=O)N1Cc1ccccc1 (stereo unspecified)	/	/	?	/	-24	?
C=CCn1c(SCC(=O)N2CCOCC2)nc(O)c(Cc2ccccc2)c1=O	1%	1%	?	0%	-1	13µM*
CCN(CC)CCNC(=O)c1ccc2c(c1NCCO)C(=O)c1ccccc1C2=O	-25%	?	16µM*	13µM*	-53*	15µM*
O=C(NNc1nc(-c2ccc(Br)cc2)cs1)c1ccco1	?	5.6µM*	18µM*	?	-2	16µM*
Cc1cc(Cl)ccc1NC(=S)N1CCN(Cc2ccccc2)CC1	13µM*	11µM*	6%	-9%	0	-26%
O=C(Nc1sc2c(c1C(=O)O)CCC2)C(=O)N1CCOCC1	19%	11%	4%	16%	-1	-11%
NC(Cc1ccc(F)cc1)c1csc(Nc2ccc(C(=O)NCCCO)cn2)n1 (stereo unspecified)	/	/	?	/	-4	?
CN=C(c1ccco1)n1c(=S)nc(-c2ccco2)n(C)c1=S	6%	-21%	?	13%	22	?
COc1ccc(CNC(=O)CCc2c(C)nn(-c3ccc(N4CCCC4)nn3)c2C)c(OC)c1	/	/	0%	/	/	-12%
COCCCn1c(C2CCCCC2)nc2oc3cc(OC)ccc3c(=O)c2c1=O	-1%	-7%	?	?	4	21µM*
CCOC(=O)C(=CNc1ccc(-c2ccco2)c(Cl)c1)C(=O)OCC	-9%	18%	21µM*	?	-12	16µM*
COc1ccc(CC(=O)NNC(=O)c2cc(Cl)ccc2OC)cc1	/	/	3%	18%	-5	-11%
O=C(COC(=O)/C=C/c1cccc(Cl)c1)Nc1cccc(S(=O)(=O)NC2=NCCC2)c1	/	/	-20%	?	?	8%

Screening results deposited in PubChem by National Center for Advancing Translational Sciences (NCATS).
